Measured values from PubChem BioAssay (NCI).
The panel holds about 79,000 compounds, 15% with a hit somewhere; the sample as a whole holds those more often. Activity calls are given as the source filed them. No stated cut-off is given here; in the data, active means growth inhibition above about 70%; inactive means the rest.

Legend:
[1] = NCI Yeast Anticancer Drug Screen. Data for the rad52 strain (AID 147);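 further: 0% = growth of vehicle-treated control cultures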; conditions: S. cerevisiae rad52 mutant growth inhibition, stronger effect = higher value
Method in brief: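 Here a repair-compromised yeast strain receives each compound; its growth is then quantified and normalised to vehicle-only controls.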

[2] = NCI Yeast Anticancer Drug Screen. Data for the wt1 strain (AID 149);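 further: 0% = growth of vehicle-treated wt1 cultures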; conditions: S. cerevisiae wt1 strain (SPY 50644) growth inhibition, stronger effect = higher value
Method in brief: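 Each compound is tested on wt1 yeast and the loss of growth versus vehicle gives the inhibition value.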

[3] = NCI Yeast Anticancer Drug Screen. Data for the rad50EPP+ strain (AID 151);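 further: 0% = growth of vehicle-treated control cultures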; conditions: S. cerevisiae rad50 mutant strain, stronger effect = higher value
Method in brief: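 Read-out is yeast growth inhibition relative to vehicle; cells used were the rad50EPP+ strain.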

[4] = NCI Yeast Anticancer Drug Screen. Data for the mgt1 strain (AID 153); conditions: S. cerevisiae mgt1 mutant growth inhibition, stronger effect = higher value
Method in brief: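 Measured: inhibition of mgt1 yeast growth by compound, normalized to vehicle-treated cultures.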

[5] = NCI Yeast Anticancer Drug Screen. Data for the rad50 strain (AID 155);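 further: 0% = growth of vehicle-only cultures of the same strain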; conditions: S. cerevisiae rad50 strain growth inhibition, stronger effect = higher value
Method in brief: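 Vehicle-treated cultures provide the reference for the growth inhibition reported for compound-exposed, repair-deficient yeast.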

[6] = NCI Yeast Anticancer Drug Screen. Data for the mec2-1 strain (AID 157); conditions: S. cerevisiae mec2-1 strain, stronger effect = higher value
Method in brief: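 Using mec2-1 yeast: add compound, measure growth, express inhibition versus vehicle-treated cultures.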

[7] = NCI Yeast Anticancer Drug Screen. Data for the rad14 strain (AID 159);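 further: 0% = growth of vehicle-treated control cultures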; conditions: S. cerevisiae rad14 strain growth inhibition, stronger effect = higher value
Method in brief: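 Inhibition of growth is reported for a repair-deficient yeast mutant following compound treatment, calculated relative to cultures that received vehicle.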

[8] = NCI Yeast Anticancer Drug Screen. Data for the sgs1 mgt1 strain (AID 161);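 further: 0% = growth of cultures given vehicle only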; conditions: S. cerevisiae sgs1 mgt1 strain, stronger effect = higher value
Method in brief: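 Yeast cells carrying a defined DNA-repair defect were exposed to test compounds. Growth inhibition was measured relative to vehicle-treated controls.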

[9] = NCI Yeast Anticancer Drug Screen. Data for the CLN2oe strain (AID 163);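 further: 0% = growth of vehicle-only control cultures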; conditions: S. cerevisiae CLN2oe strain, stronger effect = higher value
Method in brief: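 Whole-cell yeast growth assay. A strain engineered for altered cell-cycle control received compound, and inhibition relative to vehicle-treated cultures was recorded.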

[10] = NCI Yeast Anticancer Drug Screen. Data for the cln2 rad14 strain (AID 165);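 further: 0% = growth equal to vehicle treated cultures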; conditions: S. cerevisiae cln2 rad14 strain, stronger effect = higher value
Method in brief: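 Yeast strain cln2 rad14, bearing defects in cell cycle control and DNA repair, serves as the test system; values reflect growth inhibition compared with vehicle.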

[11] = NCI Yeast Anticancer Drug Screen. Data for the bub3 strain (AID 167); conditions: S. cerevisiae bub3 mutant strain, stronger effect = higher value
Method in brief: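 Mutant yeast screening strain plus compound; vehicle-treated cultures serve as the 0% inhibition reference.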

[12] = NCI Yeast Anticancer Drug Screen. Data for the mlh1 strain (AID 171);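 further: 0% = growth of vehicle-treated control cultures of the same strain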; conditions: S. cerevisiae mlh1 strain growth inhibition, stronger effect = higher value
Method in brief: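 A yeast strain with a defined genetic lesion serves as the test organism. Cultures receive compound or vehicle, and growth is measured.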

[13] = NCI Yeast Anticancer Drug Screen. Data for the sgs1 strain (AID 173);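 further: 0% = growth of vehicle-only control cultures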; conditions: S. cerevisiae sgs1 mutant, stronger effect = higher value
Method in brief: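 A genetically defined yeast mutant is incubated with the test compound, and its growth is compared to that of the same strain given vehicle.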

[14] = NCI Yeast Anticancer Drug Screen. Data for the mlh1 rad18 strain (AID 175); conditions: S. cerevisiae mlh1 rad18 strain growth inhibition, stronger effect = higher value
Method in brief: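 Steps: expose repair-defective yeast to compound; measure growth; express inhibition against vehicle-treated controls.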

[15] = NCI Yeast Anticancer Drug Screen. Data for the rad18 strain (AID 177); conditions: S. cerevisiae rad18 mutant growth inhibition, stronger effect = higher value
Method in brief: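 Measured value is growth inhibition of a yeast strain bearing a DNA repair alteration, referenced to vehicle-treated cells.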

[16] = NCI Yeast Anticancer Drug Screen. Data for the wt2 strain (AID 169); conditions: S. cerevisiae wt2 strain growth inhibition, stronger effect = higher value
Method in brief: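 Treated yeast vs. vehicle-treated yeast: growth inhibition determined.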

[17] = at 5.0 µM (retest, dose inferred, filed as 0.5)
[18] = at 50.0 µM (retest, dose inferred, filed as 5.0)

Measured: growth inhibition

Cc1c2ccnc(C(=O)NCCN(C)C)c2cc2c3cc(O)ccc3n(C)c12
inactive: [1]; at 1.2 µM 2% | [1]; at 3.7 µM 23% | [1]; at 11.0 µM 69% | [2]; at 1.2 µM 2% | [2]; at 3.7 µM 5% | [2]; at 11.0 µM 10% | [2]; at 33.0 µM 20% | [2]; at 100.0 µM 29% | [3]; at 1.2 µM -2% | [3]; at 3.7 µM 4% | [3]; at 11.0 µM 22% | [3]; at 33.0 µM 44% | [3]; at 100.0 µM 56% | [4]; at 1.2 µM 0% | [4]; at 3.7 µM 2% | [4]; at 11.0 µM 8% | [4]; at 33.0 µM 10% | [4]; at 100.0 µM 30% | [5]; at 1.2 µM 1% | [5]; at 3.7 µM 20% | [5]; [17] 11% | [5]; at 11.0 µM 67% | [5]; [18] 59% | [6]; at 1.2 µM 1% | [6]; at 3.7 µM 6% | [6]; [17] -7% | [6]; at 11.0 µM 14% | [6]; at 33.0 µM 26% | [6]; [18] 7% | [6]; at 50.0 µM 23.8% | [6]; at 100.0 µM 39% | [7]; at 1.2 µM 1% | [7]; at 3.7 µM 3% | [7]; at 11.0 µM 9% | [7]; at 33.0 µM 21% | [7]; at 100.0 µM 37% | [8]; [17] -4% | [8]; [18] 8% | [8]; at 50.0 µM 13.3% | [9]; at 1.2 µM 0% | [9]; at 3.7 µM 1% | [9]; at 11.0 µM 0% | [9]; at 33.0 µM 9% | [9]; at 100.0 µM 19% | [10]; [17] 4% | [10]; [18] 33% | [10]; at 50.0 µM 44.5% | [11]; at 1.2 µM 1% | [11]; at 3.7 µM 1% | [11]; [17] 40% | [11]; at 11.0 µM 4% | [11]; at 33.0 µM 14% | [11]; [18] 42% | [11]; at 50.0 µM 8.05% | [11]; at 100.0 µM 23% | [12]; at 1.2 µM 4% | [12]; at 3.7 µM 4% | [12]; at 11.0 µM 10% | [12]; at 33.0 µM 21% | [12]; at 100.0 µM 32% | [13]; at 1.2 µM -2% | [13]; at 3.7 µM 2% | [13]; at 11.0 µM 4% | [13]; at 33.0 µM 17% | [13]; at 100.0 µM 32% | [14]; [17] 0% | [14]; [18] -1% | [14]; at 50.0 µM 46.4% | [15]; at 1.2 µM -5% | [15]; at 3.7 µM -4% | [15]; at 11.0 µM -1% | [15]; at 33.0 µM 3% | [15]; at 100.0 µM 15%
active: [1]; at 33.0 µM 88% | [1]; at 100.0 µM 92% | [5]; at 33.0 µM 88% | [5]; at 50.0 µM 92.1% | [5]; at 100.0 µM 92%

Cc1ccc2c3ccc4c(c3n(C)c2c1)C(=O)C=CC4=O
inactive: [1]; at 1.2 µM -55% | [1]; at 3.7 µM -66% | [1]; at 11.0 µM -53% | [1]; at 33.0 µM -37% | [1]; at 100.0 µM 22% | [2]; at 1.2 µM -22% | [2]; at 3.7 µM -16% | [2]; at 11.0 µM -18% | [2]; at 33.0 µM -1% | [2]; at 100.0 µM 33% | [3]; at 1.2 µM -3% | [3]; at 3.7 µM 24% | [3]; at 11.0 µM 31% | [4]; at 1.2 µM 20% | [4]; at 3.7 µM 11% | [4]; at 11.0 µM 22% | [4]; at 33.0 µM 40% | [5]; at 1.2 µM -4% | [5]; at 3.7 µM -5% | [5]; [17] 7% | [5]; at 11.0 µM 3% | [5]; at 33.0 µM 10% | [5]; [18] 49% | [5]; at 50.0 µM 57.8% | [5]; at 100.0 µM 53% | [6]; at 1.2 µM -22% | [6]; at 3.7 µM -11% | [6]; [17] 7% | [6]; at 11.0 µM -3% | [6]; at 33.0 µM 23% | [6]; [18] 42% | [6]; at 50.0 µM 51.5% | [6]; at 100.0 µM 66% | [7]; at 1.2 µM -9% | [7]; at 3.7 µM -12% | [7]; at 11.0 µM -9% | [7]; at 33.0 µM -6% | [7]; at 100.0 µM 59% | [8]; [17] 9% | [8]; [18] 58% | [8]; at 50.0 µM 67.2% | [9]; at 1.2 µM -5% | [9]; at 3.7 µM -4% | [9]; at 11.0 µM -3% | [9]; at 33.0 µM 9% | [9]; at 100.0 µM 27% | [10]; [17] 18% | [10]; [18] 50% | [10]; at 50.0 µM 33.7% | [11]; at 1.2 µM -14% | [11]; at 3.7 µM -1% | [11]; [17] 43% | [11]; at 11.0 µM -11% | [11]; at 33.0 µM 16% | [11]; at 50.0 µM 61.2% | [11]; at 100.0 µM 56% | [16]; at 1.2 µM -47% | [16]; at 3.7 µM -28% | [16]; at 11.0 µM -30% | [16]; at 33.0 µM -29% | [16]; at 100.0 µM 38% | [13]; at 1.2 µM -32% | [13]; at 3.7 µM -24% | [13]; at 11.0 µM -16% | [13]; at 33.0 µM 16% | [13]; at 100.0 µM 63% | [14]; [17] 21% | [14]; at 50.0 µM 68% | [15]; at 1.2 µM 4% | [15]; at 3.7 µM 14% | [15]; at 11.0 µM 15% | [15]; at 33.0 µM 39%
active: [3]; at 33.0 µM 76% | [3]; at 100.0 µM 91% | [4]; at 100.0 µM 78% | [11]; [18] 80% | [14]; [18] 77% | [15]; at 100.0 µM 82%

CCCCOP(=O)(CCCP(=O)(OCCCC)OCCCC)OCCCC
active: [1]; at 100.0 µM 97% | [2]; at 100.0 µM 94% | [5]; at 100.0 µM 97% | [6]; at 100.0 µM 95% | [7]; at 100.0 µM 90% | [9]; at 100.0 µM 81% | [11]; at 100.0 µM 79%
inactive: [1]; at 1.2 µM 0% | [1]; at 3.7 µM 0% | [1]; at 11.0 µM 3% | [1]; at 33.0 µM 4% | [2]; at 1.2 µM -3% | [2]; at 3.7 µM 0% | [2]; at 11.0 µM 0% | [2]; at 33.0 µM 5% | [3]; at 1.2 µM -4% | [3]; at 3.7 µM -4% | [3]; at 11.0 µM -3% | [3]; at 33.0 µM -3% | [3]; at 100.0 µM -2% | [4]; at 1.2 µM -3% | [4]; at 3.7 µM -3% | [4]; at 11.0 µM -1% | [4]; at 33.0 µM 10% | [4]; at 100.0 µM 42% | [5]; at 1.2 µM -1% | [5]; at 3.7 µM 1% | [5]; [17] 7% | [5]; at 11.0 µM 1% | [5]; at 33.0 µM 7% | [5]; [18] 66% | [5]; at 50.0 µM 2.05% | [6]; at 1.2 µM -6% | [6]; at 3.7 µM -3% | [6]; [17] -7% | [6]; at 11.0 µM 2% | [6]; at 33.0 µM 7% | [6]; [18] 48% | [6]; at 50.0 µM 49.5% | [7]; at 1.2 µM 0% | [7]; at 3.7 µM 3% | [7]; at 11.0 µM 9% | [7]; at 33.0 µM 20% | [8]; [17] 12% | [8]; [18] 50% | [8]; at 50.0 µM -2.15% | [9]; at 1.2 µM 1% | [9]; at 3.7 µM -3% | [9]; at 11.0 µM 7% | [9]; at 33.0 µM 29% | [10]; [17] 7% | [10]; [18] 38% | [10]; at 50.0 µM 1.1% | [11]; at 1.2 µM -5% | [11]; at 3.7 µM -3% | [11]; [17] 0% | [11]; at 11.0 µM -2% | [11]; at 33.0 µM 1% | [11]; [18] 4% | [11]; at 50.0 µM 19.2%
